Test results published in PubChem BioAssay AID1159580 (chemical genetic matrix, 2015).
The campaign covered roughly 5,500 compounds. About 2,000 (36%) were called active. Roughly 18% stayed inconclusive and do not appear here. Rule as the data show it: active = normalized growth mostly below about 0.91 (no sharp cut-off); inconclusive = no clear call, values can overlap the other calls; inactive = mostly above about 0.92. The list shows a part of the results.

Test: chemical genetic growth profiling, strain panel (AID 1159580);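 also: tested at 20 µM; growth read once vehicle control cultures reached saturation at 30 °C; 1 = growth at the plate median or of vehicle wells; lower values mean less growth of the strain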
Settings: growth OD

Measured: normalized growth

COc1cc(O)c2c(=O)cc(-c3ccc(OC)c(-c4c(O)cc(O)c5c(=O)cc(-c6ccc(O)cc6)oc45)c3)oc2c1
active: S. cerevisiae deletion strains, locus YBR021W, strain FUR4, hits give low values 1.18 [resistant] | S. cerevisiae deletion strains, locus YGL248W, strain PDE1, hits give low values 0.877
inactive: S. cerevisiae deletion strains, locus YAL021C, strain ccr4, hits give low values 0.991 | S. cerevisiae deletion strains, locus YAL026C, strain drs2, hits give low values 0.982 | S. cerevisiae deletion strains, locus YAL030W, strain snc1, hits give low values 1.01 | S. cerevisiae deletion strains, locus YBL061C, strain skt5, hits give low values 0.996 | S. cerevisiae deletion strains, locus YBR009C, strain hhf1, hits give low values 0.988 | S. cerevisiae deletion strains, locus YBR023C, strain chs3, hits give low values 0.993 | S. cerevisiae deletion strains, locus YBR171W, strain sec66, hits give low values 1.03 | S. cerevisiae deletion strains, locus YBR229C, strain ROT2, hits give low values 0.948 | S. cerevisiae deletion strains, locus YBR231C, strain swc5, hits give low values 0.972 | S. cerevisiae deletion strains, locus YBR279W, strain paf1, hits give low values 1 | S. cerevisiae deletion strains, locus YCL011C, strain gbp2, hits give low values 1.02 | S. cerevisiae deletion strains, locus YCL016C, strain dcc1, hits give low values 1 | S. cerevisiae deletion strains, locus YCL029C, strain bik1, hits give low values 0.992 | S. cerevisiae deletion strains, locus YCL061C, strain MRC1, hits give low values 1 | S. cerevisiae deletion strains, locus YCL069W, strain vba3, hits give low values 1.02 | S. cerevisiae deletion strains, locus YCR088W, strain abp1, hits give low values 1.03 | S. cerevisiae deletion strains, locus YDL005C, strain med2, hits give low values 1.03 | S. cerevisiae deletion strains, locus YDL035C, strain GPR1, hits give low values 0.951 | S. cerevisiae deletion strains, locus YDL040C, strain nat1, hits give low values 1.01 | S. cerevisiae deletion strains, locus YDL074C, strain BRE1, hits give low values 1.01 | S. cerevisiae deletion strains, locus YDL101C, strain DUN1, hits give low values 0.959 | S. cerevisiae deletion strains, locus YDL134C, strain PPH21, hits give low values 0.917 | S. cerevisiae deletion strains, locus YDL185W, strain tfp1, hits give low values 0.968 | S. cerevisiae deletion strains, locus YDL192W, strain arf1, hits give low values 1 | S. cerevisiae deletion strains, locus YDR001C, strain nth1, hits give low values 1.02 | S. cerevisiae deletion strains, locus YDR069C, strain doa4, hits give low values 0.914 | S. cerevisiae deletion strains, locus YDR101C, strain arx1, hits give low values 0.997 | S. cerevisiae deletion strains, locus YDR137W, strain rgp1, hits give low values 1.05 | S. cerevisiae deletion strains, locus YDR150W, strain NUM1, hits give low values 0.953 | S. cerevisiae deletion strains, locus YDR159W, strain sac3, hits give low values 1.02 | S. cerevisiae deletion strains, locus YDR162C, strain NBP2, hits give low values 0.915 | S. cerevisiae deletion strains, locus YDR195W, strain ref2 0.986 | S. cerevisiae deletion strains, locus YDR297W, strain sur2, hits give low values 0.996 | S. cerevisiae deletion strains, locus YDR318W, strain mcm21, hits give low values 0.987 | S. cerevisiae deletion strains, locus YDR334W, strain swr1, hits give low values 1 | S. cerevisiae deletion strains, locus YDR335W, strain msn5, hits give low values 1.03 | S. cerevisiae deletion strains, locus YDR388W, hits give low values 0.986 | S. cerevisiae deletion strains, locus YDR392W, strain spt3, hits give low values 0.91 | S. cerevisiae deletion strains, locus YDR502C, strain sam2, hits give low values 0.978 | S. cerevisiae deletion strains, locus YEL003W, strain gim4, hits give low values 1 | S. cerevisiae deletion strains, locus YEL037C, strain rad23, hits give low values 1.01 | S. cerevisiae deletion strains, locus YEL061C, strain CIN8 (second series), hits give low values 1.02 | S. cerevisiae deletion strains, locus YEL061C, strain CIN8, hits give low values 0.934 | S. cerevisiae deletion strains, locus YER015W, strain faa2, hits give low values 1 | S. cerevisiae deletion strains, locus YER016W, strain bim1, hits give low values 1.01 | S. cerevisiae deletion strains, locus YER110C, hits give low values 0.983 | S. cerevisiae deletion strains, locus YER111C, strain swi4, hits give low values 1.01 | S. cerevisiae deletion strains, locus YER155C, strain BEM2 (second series), hits give low values 0.962 | S. cerevisiae deletion strains, locus YER155C, strain BEM2, hits give low values 1.03 | S. cerevisiae deletion strains, locus YER167W, strain BCK2, hits give low values 0.957 | S. cerevisiae deletion strains, locus YFR010W, strain ubp6, hits give low values 0.965 | S. cerevisiae deletion strains, locus YGL078C, strain dbp3, hits give low values 0.987 | S. cerevisiae deletion strains, locus YGL167C, strain pmr1, hits give low values 1.01 | S. cerevisiae deletion strains, locus YGL173C, strain kem1, hits give low values 0.975 | S. cerevisiae deletion strains, locus YGL227W, strain vid30, hits give low values 1.03 | S. cerevisiae deletion strains, locus YGL240W, strain doc1, hits give low values 1.05 | S. cerevisiae deletion strains, locus YGL253W, strain hxk2, hits give low values 1.03 | S. cerevisiae deletion strains, locus YGR078C, strain PAC10, hits give low values 0.913 | S. cerevisiae deletion strains, locus YGR135W, strain pre9, hits give low values 0.971 | S. cerevisiae deletion strains, locus YGR229C, strain SMI1, hits give low values 0.92 | S. cerevisiae deletion strains, locus YGR252W, strain gcn5, hits give low values 1.09 | S. cerevisiae deletion strains, locus YHR013C, strain ard1, hits give low values 1 | S. cerevisiae deletion strains, locus YHR027C, strain rpn1, hits give low values 1.01 | S. cerevisiae deletion strains, locus YHR030C, strain SLT2, hits give low values 0.966 | S. cerevisiae deletion strains, locus YHR079C, strain IRE1 (second series), hits give low values 0.994 | S. cerevisiae deletion strains, locus YHR094C, strain hxt1, hits give low values 0.99 | S. cerevisiae deletion strains, locus YHR129C, strain ARP1, hits give low values 0.931 | S. cerevisiae deletion strains, locus YHR142W, strain chs7, hits give low values 1.05 | S. cerevisiae deletion strains, locus YHR200W, strain rpn10, hits give low values 0.988 | S. cerevisiae deletion strains, locus YIL066C, strain RNR3, hits give low values 0.88 | S. cerevisiae deletion strains, locus YIL073C, strain SPO22, hits give low values 0.947 | S. cerevisiae deletion strains, locus YIL125W, strain kgd1, hits give low values 0.99 | S. cerevisiae deletion strains, locus YIR030C, strain dcg1, hits give low values 1.02 | S. cerevisiae deletion strains, locus YJL092W, strain hpr5, hits give low values 1.02 | S. cerevisiae deletion strains, locus YJL095W, strain BCK1 (second series), hits give low values 1.01 | S. cerevisiae deletion strains, locus YJL095W, strain BCK1, hits give low values 0.939 | S. cerevisiae deletion strains, locus YJL115W, strain asf1, hits give low values 1.02 | S. cerevisiae deletion strains, locus YJL129C, strain trk1, hits give low values 1.06 | S. cerevisiae deletion strains, locus YJL134W, strain LCB3, hits give low values 0.984 | S. cerevisiae deletion strains, locus YJL154C, strain vps35, hits give low values 1.03 | S. cerevisiae deletion strains, locus YJL164C, strain tpk1, hits give low values 0.98 | S. cerevisiae deletion strains, locus YJL166W, strain qcr8, hits give low values 1.01 | S. cerevisiae deletion strains, locus YJL168C, strain set2, hits give low values 0.992 | S. cerevisiae deletion strains, locus YJL187C, strain SWE1 (second series), hits give low values 0.891 | S. cerevisiae deletion strains, locus YJL187C, strain SWE1, hits give low values 0.997 | S. cerevisiae deletion strains, locus YJR043C, strain POL32, hits give low values 0.935 | S. cerevisiae deletion strains, locus YJR075W, strain HOC1, hits give low values 0.973 | S. cerevisiae deletion strains, locus YKL009W, strain mrt4, hits give low values 1.02 | S. cerevisiae deletion strains, locus YKL068W, hits give low values 0.98 | S. cerevisiae deletion strains, locus YKL085W, strain MDH1 (second series), hits give low values 1 | S. cerevisiae deletion strains, locus YKL085W, strain MDH1, hits give low values 1 | S. cerevisiae deletion strains, locus YKL160W, strain elf1, hits give low values 0.991 | S. cerevisiae deletion strains, locus YKR001C, strain vps1, hits give low values 0.962 | S. cerevisiae deletion strains, locus YKR026C, strain gcn3, hits give low values 1.01 | S. cerevisiae deletion strains, locus YKR091W, strain srl3, hits give low values 1.01 | S. cerevisiae deletion strains, locus YLL001W, strain dnm1, hits give low values 1.02 | S. cerevisiae deletion strains, locus YLL026W, hits give low values 1.01 | S. cerevisiae deletion strains, locus YLL041C, strain sdh2, hits give low values 1.02 | S. cerevisiae deletion strains, locus YLR027C, strain aat2, hits give low values 1.01 | S. cerevisiae deletion strains, locus YLR039C, strain RIC1, hits give low values 0.95 | S. cerevisiae deletion strains, locus YLR058C, strain SHM2, hits give low values 0.913 | S. cerevisiae deletion strains, locus YLR102C, strain apc9, hits give low values 0.99 | S. cerevisiae deletion strains, locus YLR221C, strain rsa3, hits give low values 1 | S. cerevisiae deletion strains, locus YLR258W, strain gsy2, hits give low values 1.01 | S. cerevisiae deletion strains, locus YLR262C, strain YPT6 (second series), hits give low values 1.04 | S. cerevisiae deletion strains, locus YLR262C, strain YPT6, hits give low values 1.04 | S. cerevisiae deletion strains, locus YLR268W, strain sec22, hits give low values 0.963 | S. cerevisiae deletion strains, locus YLR320W, strain mms22, hits give low values 0.996 | S. cerevisiae deletion strains, locus YLR330W, strain CHS5, hits give low values 0.975 | S. cerevisiae deletion strains, locus YLR342W, strain FKS1 (second series), hits give low values 0.981 | S. cerevisiae deletion strains, locus YLR342W, strain FKS1, hits give low values 0.996 | S. cerevisiae deletion strains, locus YLR357W, strain rsc2, hits give low values 0.985 | S. cerevisiae deletion strains, locus YLR370C, strain arc18, hits give low values 1.01 | S. cerevisiae deletion strains, locus YLR371W, strain rom2, hits give low values 0.996 | S. cerevisiae deletion strains, locus YLR384C, strain iki3, hits give low values 1.04 | S. cerevisiae deletion strains, locus YLR418C, strain cdc73, hits give low values 0.975 | S. cerevisiae deletion strains, locus YML016C, strain PPZ1, hits give low values 0.957 | S. cerevisiae deletion strains, locus YML032C, strain rad52, hits give low values 0.998 | S. cerevisiae deletion strains, locus YML120C, strain ndi1, hits give low values 1.03 | S. cerevisiae deletion strains, locus YML124C, strain tub3, hits give low values 1 | S. cerevisiae deletion strains, locus YMR058W, strain fet3, hits give low values 0.969 | S. cerevisiae deletion strains, locus YMR078C, strain ctf18, hits give low values 0.997 | S. cerevisiae deletion strains, locus YMR125W, strain sto1, hits give low values 1.01 | S. cerevisiae deletion strains, locus YMR129W, hits give low values 1.02 | S. cerevisiae deletion strains, locus YMR205C, strain PFK2, hits give low values 1.01 | S. cerevisiae deletion strains, locus YMR223W, strain ubp8, hits give low values 0.971 | S. cerevisiae deletion strains, locus YMR231W, strain pep5, hits give low values 1.01 | S. cerevisiae deletion strains, locus YMR307W, strain GAS1, hits give low values 1.17 | S. cerevisiae deletion strains, locus YNL067W, strain RPL9B, hits give low values 0.951 | S. cerevisiae deletion strains, locus YNL071W, strain lat1, hits give low values 1.02 | S. cerevisiae deletion strains, locus YNL153C, strain GIM3, hits give low values 0.912 | S. cerevisiae deletion strains, locus YNL209W, strain ssb2, hits give low values 0.994 | S. cerevisiae deletion strains, locus YNL233W, strain BNI4, hits give low values 0.973 | S. cerevisiae deletion strains, locus YNL248C, strain rpa49, hits give low values 1.02 | S. cerevisiae deletion strains, locus YNL250W, strain rad50, hits give low values 0.97 | S. cerevisiae deletion strains, locus YNL271C, strain bni1, hits give low values 0.986 | S. cerevisiae deletion strains, locus YNL298W, strain CLA4, hits give low values 0.975 | S. cerevisiae deletion strains, locus YNL307C, strain MCK1, hits give low values 0.965 | S. cerevisiae deletion strains, locus YNL322C, strain KRE1 (second series), hits give low values 1.03 | S. cerevisiae deletion strains, locus YNR049C, strain mso1, hits give low values 1.02 | S. cerevisiae deletion strains, locus YNR052C, strain pop2, hits give low values 0.993 | S. cerevisiae deletion strains, locus YOL012C, strain htz1 0.606 | S. cerevisiae deletion strains, locus YOL147C, strain pex11, hits give low values 0.99 | S. cerevisiae deletion strains, locus YOR001W, strain rrp6, hits give low values 0.987 | S. cerevisiae deletion strains, locus YOR061W, strain CKA2, hits give low values 0.917 | S. cerevisiae deletion strains, locus YOR069W, strain VPS5, hits give low values 0.98 | S. cerevisiae deletion strains, locus YOR070C, strain gyp1, hits give low values 1.02 | S. cerevisiae deletion strains, locus YOR080W, strain dia2, hits give low values 1 | S. cerevisiae deletion strains, locus YOR083W, strain WHI5, hits give low values 0.996 | S. cerevisiae deletion strains, locus YOR106W, strain vam3, hits give low values 0.983 | S. cerevisiae deletion strains, locus YOR136W, strain idh2, hits give low values 0.993 | S. cerevisiae deletion strains, locus YOR144C, strain elg1, hits give low values 1.01 | S. cerevisiae deletion strains, locus YOR184W, strain ser1, hits give low values 0.958 | S. cerevisiae deletion strains, locus YOR265W, strain rbl2, hits give low values 0.999 | S. cerevisiae deletion strains, locus YOR270C, strain vph1, hits give low values 1.02 | S. cerevisiae deletion strains, locus YOR290C, strain snf2, hits give low values 0.982 | S. cerevisiae deletion strains, locus YOR316C, strain cot1, hits give low values 0.989 | S. cerevisiae deletion strains, locus YPL051W, strain arl3, hits give low values 0.968 | S. cerevisiae deletion strains, locus YPL078C, strain atp4, hits give low values 1.03 | S. cerevisiae deletion strains, locus YPL106C, strain sse1, hits give low values 1 | S. cerevisiae deletion strains, locus YPL240C, strain hsp82, hits give low values 1.01 | S. cerevisiae deletion strains, locus YPR119W, strain clb2, hits give low values 1.01 | S. cerevisiae deletion strains, locus YPR141C, strain kar3, hits give low values 0.98 | S. cerevisiae deletion strains, locus YPR163C, strain tif3, hits give low values 0.997 | S. cerevisiae deletion strains, locus YPR167C, strain met16, hits give low values 0.99 | S. cerevisiae deletion strains, strain wtn01, hits give low values 0.969 | S. cerevisiae strains, strain wild type, hits give low values 0.904
